{"source": "PubChem BioAssay (NCATS)", "key": {"[1]": {"assay": "Cytotoxicity counterscreen for inhibitors of SARS-CoV-2 cell entry (AID 1645845); also: nearly all actives have a fitted effect of over 50% in size", "method_in_brief": "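ATP-content luminescence (ATPLite 1step, 15 min RT) read after 48 h compound exposure of Expi293F cells stably expressing human ACE2; normalized to cells-only wells and media-only wells.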"}, "[2]": {"assay": "Primary qHTS to identify inhibitors of SARS-CoV-2 cell entry (AID 1645846); also: nearly all actives have a fitted effect of over 45% in size", "conditions": "activity change, negative = inhibition: at 57.1 µM (top of the series) unless noted", "method_in_brief": "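Luminescence readout (Bright-Glo luciferase) 48 h after pseudoparticle addition. HEK293-ACE2 cells, 1500/well; compound pre-incubation 1 h; Normalized to spike PP and bald PP.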"}}, "note": "Records with an inconclusive call do not appear. Entries that show only a call come without a potency. Calls of active or inactive are those of the source. Calls follow the shape of the full dose curve."}
{"smiles": "CC/C=C(\\C(=O)N[C@@H]1C(=O)N2C(C(=O)OCOC(=O)C(C)(C)C)=C(COC(N)=O)CS[C@H]12)c1csc(N)n1", "values": [{"measurement": "Potency", "setting": "[1]", "value": "inactive"}, {"measurement": "activity change, negative = inhibition", "setting": "[2]", "value": -26.6, "unit": "%"}]}
{"smiles": "Cc1ncc([N+](=O)[O-])n1CCO", "values": [{"measurement": "Potency", "setting": "[1]", "value": "inactive"}, {"measurement": "activity change, negative = inhibition", "setting": "[2]", "value": -22, "unit": "%"}]}
{"smiles": "Nc1cccc2c1CN(C1CCC(=O)NC1=O)C2=O", "note": "(stereo not drawn)", "values": [{"measurement": "Potency", "setting": "[1]", "value": "inactive"}, {"measurement": "Potency", "setting": "[2]", "value": "inactive"}]}
{"smiles": "COc1nc(N)nc2c1ncn2[C@@H]1O[C@H](CO)[C@@H](O)[C@@H]1O", "values": [{"measurement": "Potency", "setting": "[1]", "value": "inactive"}, {"measurement": "Potency", "setting": "[2]", "value": "inactive"}]}
{"smiles": "Cc1ccc(S(=O)(=O)NC(=O)NN2CC3CCCC3C2)cc1", "note": "(stereo not drawn)", "values": [{"measurement": "Potency", "setting": "[1]", "value": "inactive"}, {"measurement": "Potency", "setting": "[2]", "value": "inactive"}]}
{"smiles": "COc1cc2nc(N3CCN(C(=O)c4ccco4)CC3)nc(N)c2cc1OC", "values": [{"measurement": "Potency", "setting": "[1]", "value": "inactive"}]}
{"smiles": "Oc1cn2c(n1)Nc1ccc(Cl)c(Cl)c1C2", "values": [{"measurement": "Potency", "setting": "[1]", "value": "inactive"}, {"measurement": "Potency", "setting": "[2]", "value": "inactive"}]}
{"smiles": "O=C(c1ccccc1)c1ccc2n1CCC2C(=O)O", "note": "(stereo not drawn)", "values": [{"measurement": "Potency", "setting": "[1]", "value": "inactive"}, {"measurement": "Potency", "setting": "[2]", "value": "inactive"}]}
{"smiles": "Cc1cn([C@H]2C=C[C@@H](CO)O2)c(=O)[nH]c1=O", "values": [{"measurement": "Potency", "setting": "[1]", "value": "inactive"}]}
{"smiles": "CC(=O)O[C@]1(C(C)=O)CC[C@H]2[C@@H]3C=C(Cl)C4=CC(=O)[C@@H]5C[C@@H]5[C@]4(C)[C@H]3CC[C@@]21C", "values": [{"measurement": "Potency", "setting": "[1]", "value": "inactive"}]}
{"smiles": "CN(C)CC/C=C1\\c2ccccc2COc2ccccc21", "values": [{"measurement": "Potency", "setting": "[1]", "value": "inactive"}]}
{"smiles": "Cc1cc2c(s1)Nc1ccccc1N=C2N1CCN(C)CC1", "values": [{"measurement": "Potency", "setting": "[1]", "value": "inactive"}, {"measurement": "activity change, negative = inhibition", "setting": "[2]", "value": -19.8, "unit": "%"}]}
{"smiles": "CCOc1ccccc1OCCN[C@H](C)Cc1ccc(OC)c(S(N)(=O)=O)c1", "values": [{"measurement": "Potency", "setting": "[1]", "value": "inactive"}, {"measurement": "activity change, negative = inhibition", "setting": "[2]", "value": -21.5, "unit": "%"}]}
{"smiles": "CCCCOCCOCCOCc1cc2c(cc1CCC)OCO2", "values": [{"measurement": "Potency", "setting": "[1]", "value": "inactive"}, {"measurement": "activity change, negative = inhibition", "setting": "[2]", "value": -2.81, "unit": "%"}]}
{"smiles": "CNC1(C)C2CCC(C2)C1(C)C", "note": "(stereo not drawn)", "values": [{"measurement": "Potency", "setting": "[1]", "value": "inactive"}, {"measurement": "Potency", "setting": "[2]", "value": "inactive"}]}
{"smiles": "Cc1ccc(C(=O)c2cc(O)c(O)c([N+](=O)[O-])c2)cc1", "values": [{"measurement": "Potency", "setting": "[1]", "value": "inactive"}, {"measurement": "activity change, negative = inhibition", "setting": "[2]", "value": -19.3, "unit": "%"}]}
